From PubChem BioAssay (Tox21)
The source made the active and inactive calls. Calls follow the shape of the dose curve; as a rule, active = well fitted curve in the direction sought with a large enough effect in the repeat runs; inconclusive = weak or mixed curves; inactive = flat fitted curve, though single readings scatter.

Test: qHTS assay to test for compound auto fluorescence at 460 nm (blue) in HEK293 cell free culture (AID 720681)
Settings: cell-free medium, autofluorescence 405/460 nm (blue); series mostly up to 91.3 µM; fluorescence, % of fluorescent control: at the top concentration
From the text: U.S. Tox21 Program National Center for Advancing Translational Sciences [NCATS] NIH Chemical Genomics Center [NCGC] U.S. Environmental Protection Agency [EPA] National Institutes of Environmental Health Sciences [NIEHS] National Toxicology Program [NTP] U.S. Food and Drug Administration [FDA] Tox21 Assay Overview: Compound auto fluorescence often interferes with screening of the compound library against various biological targets and signaling pathways. Some of these compounds may have fluorophoric properties. Such properties may interfere with the assay outputs resulting in false positives and/or negatives. To decrease such complications and ensure the compound activities are relevant in terms of biological response, the Tox21 10K compound library was screened for auto fluorescence. From the fluorophores used as reporter signals in our screening assays, the auto fluorescence equivalencies of compounds against three fluorophores have been evaluated: Triamterene, Fluorescein and Rose Bengal sodium for blue, green and red fluorescence, respectively. The fluorescence intensities were measured using Excitation/Emission wavelengths at 405/460nm, 485/535nm and 540/590nm for blue, green and red labels, respectively. This assay includes the blue fluorescence data.
Tox21 Assay Protocol Summary: 5 uL of culture medium (DMEM containing 10% FBS) per well was dispensed into black wall/clear bottom 1536-well plates using a Multidrop Combi Dispenser (ThermoFisher Scientific, Waltham, MA). After 23 nL compound or DMSO vehicle was transferred into assay plate by a pintool work station (Kalypsys, San Diego, CA), fluorescence intensities in the assay plates were measured by an Envision (PerkinElmer, Shelton, CT) plate reader using three labels for measuring blue, green and red fluorescence at […] 460, 535 and 590nm respectively.
% is scaled to controls: 0 for no effect and ±100 for the full control effect.

| SMILES | fluorescence, % of fluorescent control | outcome |
| --- | --- | --- |
| CC(C)(C)C(=O)C(Oc1ccc(Cl)cc1)n1cncn1 (stereo not given) | -0.0835% (inactive) | – |
| COc1cc(OC)nc(NC(=O)NS(=O)(=O)c2ncccc2OCC(F)(F)F)n1 | 0.0281% (inactive) | – |
| N#CCNCC#N | 0.0833% (inactive) | – |
| CC(C1CC1)C(O)(Cn1cncn1)c1ccc(Cl)cc1 (stereo not given) | 0.167% (inactive) | – |
| CCOC(=O)N(C)C(=O)CSP(=S)(OCC)OCC | -0.0862% (inactive) | – |
| CN1CCC(O)(c2ccc(F)cc2)C(C(=O)c2ccc(F)cc2)C1 (stereo not given) | 0.109% [at 46 µM] (inactive) | – |
| C=CC1CC=CCC1 (stereo not given) | 0.14% (inactive) | – |
| COC(=O)c1ccccc1S(=O)(=O)NC(=O)N(C)c1nc(C)nc(OC)n1 | 0.118% [at 95.7 µM] (inactive) | – |
| O=[N+]([O-])c1cc(Cl)c(Cl)c(Cl)c1 | -0.166% (inactive) | – |
| CCC(=O)c1ccccc1 | -0.074% (inactive) | – |
| NC(=S)C(N)=S | 0.38% (inactive) | – |
| CCC1(c2ccccc2)C(=O)NC(=O)NC1=O | – | inactive |
| Cc1nnc2n1-c1sc(CCC(=O)N3CCOCC3)cc1C(c1ccccc1Cl)=NC2 | – | inactive |
| COC(=O)C(C)Oc1ccc(Oc2ccc(Cl)cc2Cl)cc1 (stereo not given) | -0.0234% (inactive) | – |
| CC1(C)C(=O)NC(=O)NC1=O | -0.0224% (inactive) | – |
| CNC(=O)Oc1cccc(C(C)C)c1 | -0.16% (inactive) | – |
| CCOC(=O)NC(=S)Nc1ccccc1NC(=S)NC(=O)OCC | 0.0021% (inactive) | – |
| CCN(CC)C(=O)[C@@H]1C=C2c3cccc4[nH]cc(c34)C[C@H]2N(C)C1 | 4.27% [at 46 µM] (inactive) | – |
| CC(C)CC#N | 0.108% [at 95.7 µM] (inactive) | – |
| CC(C)NCC(O)c1ccc(N)c(C#N)c1 (stereo not given) | 0.19% [at 46 µM] (inactive) | – |

| SMILES | fluorescence, % of fluorescent control | outcome |
| --- | --- | --- |
| CCCCP(CCCC)CCCC | 0.0835% (inactive) | – |
| CC(CCc1ccccc1)NC(C)C(O)c1ccc(O)cc1 (stereo not given) | -0.0236% [at 46 µM] (inactive) | – |
| CC1=NNC(=O)N(/N=C/c2cccnc2)C1 | 0.0289% (inactive) | – |
| c1cc[c]([Hg][c]2ccccc2)cc1 | -0.0255% (inactive) | – |
| Clc1cccc(N2CCNCC2)c1 | -0.015% [at 46 µM] (inactive) | – |
| C=CCC1=C(C)[C@@H](OC(=O)[C@@H]2[C@@H](C=C(C)C)C2(C)C)CC1=O | -0.0235% (inactive) | – |
| CCCSC(=O)N(CCC)CCC | 0.206% (inactive) | – |
| CCCCC(=O)Cl | -0.125% (inactive) | – |
| CN1CCN(C(=O)O[C@H]2c3nccnc3C(=O)N2c2ccc(Cl)cn2)CC1 | -0.113% [at 46 µM] (inactive) | – |
| CCCSC(=O)Cl | -0.0821% (inactive) | – |
| CCC/C(=N\OCC)C1=C(O)CC(CC(C)SCC)CC1=O (stereo not given) | 0.0034% (inactive) | – |
| BrCCCCCCBr | 0.0313% (inactive) | – |
| C1CCC(C2CCCCC2)CC1 | 0.0535% (inactive) | – |
| CCOP(=S)(OCC)Oc1cc(-c2ccccc2)on1 | 0.117% (inactive) | – |
| COCC(=O)N(c1c(C)cccc1C)N1CCOC1=O | -0.0503% (inactive) | – |
| C[C@]1(O)CC[C@H]2[C@@H]3CCC4=CC(=O)CC[C@]4(C)[C@@]3(F)[C@@H](O)C[C@@]21C | – | inactive |
| O=[N+]([O-])c1cccc(O)c1 | -0.331% (inactive) | – |
| Nc1cc2c3c(c1)C(c1ccccc1)=N[C@@H](NC(=O)c1cccnc1)C(=O)N3CC2 | 0.482% (inactive) | – |
| CC(Oc1ccc(Oc2ncc(C(F)(F)F)cc2Cl)cc1)C(=O)O (stereo not given) | -0.0103% (inactive) | – |
| O=C1c2ccccc2C(=O)c2ccccc21 | 0.0904% [at 46 µM] (inactive) | – |
